DT40 TDP1 no CPT – qHTS for Inhibitors of human tyrosyl-DNA phosphodiesterase 1 (TDP1): qHTS in cells in absence of CPT. DT40 Tdp1-/- hTDP1 cells, no CPT, ATP luminescence, 48 h. 420,000 compounds, 15% hits. Potency, µM (series often up to 46.2 µM), without a hit: at the highest dose activity change, negative = growth inhibition, usual class: inhibitors. AID 686978, 2013; further: potency means the concentration at half of the fitted maximal effect; nearly all actives have a fitted effect of over 55% in size
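Seeded 400 DT40-hTDP1 cells/well (vehicle DMSO, no 20 nM CPT); pinned compounds; ≥48 hr at 37 °C; CellTiter-Glo luminescence as viability measure.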
IL-1B inflam inh – inhibitors of inflammasome signaling (IL-1 beta secretion) | 360,000 compounds, 4.7% hits | activity change, % at 57.5 µM | THP-1 LPS/ATP IL-1B secretion, AlphaLISA, 16 h; active compounds read low; in the data active means activity change below about -50%; inconclusive means mostly about -30% to -49%
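Secreted IL-1B measured by AlphaLISA bead assay after 16 h compound exposure of THP-1 cells; compounds (final up to 57.5 uM) added 1 h before LPS (250 ng/mL) and ATP (1.25 mM) stimulation; lower signal means less secretion.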
DT40 TDP1 CPT – DT40-hTDP1 cell growth loss with CPT | 420,000 compounds, 12% hits | Potency, µM (series often up to 46.2 µM), for inactives: top-dose activity change, negative = growth inhibition, most hits filed as inhibitors | chicken DT40 Tdp1-/-;hTDP1 cells + 20 nM CPT, ATP luminescence, 48 h; further: potency means the concentration at half of the fitted maximal effect; nearly all actives have a fitted effect of over 55% in size
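Chicken DT40 Tdp1-/- cells complemented with human TDP1, 400 cells/well, exposed to compounds plus 20 nM camptothecin for at least 48 h at 37 C; viability read as ATP content by CellTiter-Glo luminescence.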
HT1080 IDH1KD tx – kills HT-1080 cells with IDH1 knockdown | HT-1080 IDH1 knockdown viability, ATP luminescence, 48 h | Potency, µM (top dose mostly 46.1 µM), for the others: at the highest dose activity, negative = toxicity, most hits filed as cytotoxic | 360,000 compounds, 2% hits | AID 686971;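 further: potency means the concentration at half of the fitted maximal effect; 0% = DMSO wells and -100% = cell-free medium wells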
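CellTiter-Glo luminescence after 48 h compound exposure at 37 degrees C of IDH1-knockdown HT-1080 cells in 5% FBS RPMI. %Activity scaled between DMSO wells and cell-free media wells, with curves fitted and assigned curve classes.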
HT1080-NT tox – kills 2HG-producing HT-1080-NT fibrosarcoma cells. HT-1080-NT fibrosarcoma viability, CellTiter-Glo ATP luminescence, 48 h. Potency, µM (series often up to 46.1 µM), for inactives: top-dose activity, negative = less viability, usual class: cytotoxic. 360,000 compounds, 1.6% hits;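 further: NT is the 2HG producing partner of a matched IDH1 knockdown line; potency means the concentration at half of the fitted maximal effect; 0% = DMSO-treated cells and -100% = media-only wells without cells; nearly all actives have a fitted effect of over 55% in size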
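750 cells/well, RPMI + 5% FBS; 2 h settle, compound pin-transfer, 48 h at 37 degrees C. CellTiter-Glo 10 min RT, luminescence. Normalized to DMSO and media-only wells.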
Numbers without * were called inactive; ? = inconclusive; / = no result shown; [ ] = dose if it differs, or a comment. Hits are enriched below; roughly 19% of the tested compounds scored in any of these assays. Unless noted, the call rests on the fitted dose curve; in most records, active means well fitted curve in the direction sought with a large enough effect; inconclusive means small, poorly fitted or top-dose-only effect, or another doubt; inactive means no such curve, though single readings can be large; an effect the other way counts as inactive or inconclusive. Unless noted, on the % scale 0 is the no-effect control and ±100 the full control effect.

SMILES	DT40 TDP1 no CPT	IL-1B inflam inh	DT40 TDP1 CPT	HT1080 IDH1KD tx	HT1080-NT tox
CCC(C)(C)NC(=O)CN(C(=O)CNS(=O)(=O)c1ccc(C)cc1)c1ccc2c(c1)OCCO2	?	15.7	-17.8%	-4.2%	-4.9%
CCOC(=O)c1c(NC(=O)c2cccnc2)sc(C)c1C	-21.8%	-54.1*	?	2.0%	9.8%
CCn1cc(C(=S)N2CCC(C(N)=O)CC2)c2ccccc21	?	8.7	?	3.4%	3.1%
CCn1cc([N+](=O)[O-])c(C(=O)N2N=C(c3ccc4ccccc4c3)CC2c2cc(Br)ccc2O)n1 (centres undefined)	6.51µM*	?	?	?	20.6µM*
O=C(N/N=C/c1ccccc1[N+](=O)[O-])c1cccs1	-13.9%	0.9	7.9%	3.3%	8.0%
CCCc1cc(=O)[nH]c(SCC(=O)Nc2sc3c(c2C(N)=O)CCCC3)n1	-24.7%	17.8	-26.1%	3.4%	12.4%
COc1ccc(N2CCN(c3oc(Cc4cccc5ccccc45)nc3C#N)CC2)cc1	6.51µM*	-29.1	?	0.1%	5.5%[9.24 µM]
COc1ccc(Cl)cc1N1C(=O)/C(=C\c2sccc2C)N=C1SCC(=O)NC1CC1	16.4µM*	?	16.4µM*	-29.1%	?
COc1ccccc1CNC(=O)c1cc(-c2ccccc2)nn1CC1CC(c2cccnc2)=NO1 (centres undefined)	?	-3.9	?	6.6%	4.2%
COc1ccccc1CC1S/C(=N/N=C/c2ccco2)NC1=O (centres undefined)	6.51µM*	11.5	?	-1.2%	-13.5%
CCN(C[C@H]1N[C@@](Cc2ccccc2)(C(=O)OC)[C@H]2C(=O)N(C)C(=O)[C@@H]12)S(=O)(=O)c1ccc(OC)cc1	14.6µM*	-18.3	14.6µM*	2.0%	2.4%
Cc1ccc(C2c3c(-c4ccccc4O)n[nH]c3C(=O)N2CCc2ccccc2)cc1 (centres undefined)	-105.7%	/	?	/	/
Cn1ccc2c(/C=C/c3ccc(F)cc3)cc3c(c21)C1CCC3C1 (centres undefined)	?	16.1	-16.3%	1.9%	0.0%
COc1cccc2cc(-c3nc4ccccc4[nH]3)c(=O)oc12	?	29.8	-4.5%	0.2%	1.4%
CC(C)C(N)c1csc(Nc2ccc(C(=O)c3ccccc3)cc2)n1 (centres undefined)	?	-59.7*	?	?	?
C#CC(=O)N(c1ccc(OC)cc1OC)C(C(=O)NC1CCCC1)c1cccs1 (centres undefined)	2.06µM*	-102.4*	?	?	0.92µM*
CCOc1ccc(NC(=S)NC(=O)/C=C/c2ccc(OC)c(OC)c2)c([N+](=O)[O-])c1	?	-13.5	?	-7.4%	-2.6%
Cc1cccc(C(=O)Nc2ccc(C(=O)c3ccccc3)cc2)c1	?	-80.2*	?	-5.7%	1.0%
Cc1c(C(=O)NCc2cccc(Cl)c2)sc2ncnc(N(C)C3CCCCC3)c12	?	/	20.6µM*	/	/
O=C(NCC(c1cccnc1)N1CCN(c2ccc(F)cc2)CC1)c1ccc2c(c1)OCO2 (centres undefined)	8.2µM*	-14.9	16.4µM*	-6.5%	-5.7%
Cn1c(O)c(N=NC(N)=S)c2ccccc21	5.31µM*	/	6.68µM*	/	/
Cc1cc(/C=C2\Cc3ccccc3C2=O)c(C)n1-c1ccccc1	13µM*	-61.9*	?	-0.4%	-2.6%
CCOc1ccc(NC(=O)Cn2nnc(-c3ccccc3NC(=O)CC)n2)cc1	16.4µM*	27.2	?	-24.6%	-13.3%
CC(=O)c1ccc(-c2c(CCO)sc3ccccc23)cc1	?	23.3	?	-27.8%	-21.0%
O=C(Cn1nc(Cc2cccnc2)c2ccccc2c1=O)Nc1ccc(F)c(Cl)c1	16.4µM*	/	-7.9%	/	/
SMILES	DT40 TDP1 no CPT	IL-1B inflam inh	DT40 TDP1 CPT	HT1080 IDH1KD tx	HT1080-NT tox
c1ccc(CN2CCC3CC2c2c3cccc2N2CCOCC2)cc1 (centres undefined)	14.6µM*	27.6	?	10.2%	-0.4%
CC(C)c1ccccc1NC(=O)COC(=O)/C=C/c1cccc([N+](=O)[O-])c1	?	7.3	?	0.5%	3.0%
O=C(CN1C(=O)COc2ccc(Cl)cc21)Nc1ccccn1	-25.0%	-20.3	0.4%	15.8%	0.5%
NC(=O)COC(=O)CC1CC2CCC1C2 (centres undefined)	2.3%	-1.7	5.5%	0.7%	10.3%
CC(C)Cc1nnc(NC(=O)c2ccc(N3CCCC3=O)cc2)s1	?	-16.3	?	10.6%	2.8%
CCOC(=O)Cc1cn2c(=O)cc(CSCC(=O)Nc3ccc(C)c(C)c3)nc2s1	?	1.9	18.4µM*	11.0%	-5.9%
COc1ccc(N2CCN(C(=O)CCCC(=O)c3ccccc3)CC2)cc1	?	0.0	20.6µM*	7.1%	3.4%
Cc1ccc(NC(=O)CSc2ncnc3ccccc23)cc1S(=O)(=O)N1CCCCCC1	?	-90.0*	25.9µM*	-20.2%	-1.9%
O=C(N/N=C/c1ccc([N+](=O)[O-])o1)c1cc(-c2ccncc2)nc2ccccc12	3.16µM*	-25.6	7.08µM*	?	3.98µM*
COc1cc(F)ccc1CN1CCC(C(=O)Nc2ccc(Oc3ccccc3)nc2)CC1	16.4µM*	-81.4*	?	20.6µM*	?
COc1ccc(CCNC(=S)N2CCC(Cc3ccccc3)CC2)cc1OC	?	-8.4	-6.0%	-23.0%	-18.6%
COc1ccc(C(=O)c2oc3ccccc3c2NC(C)=O)cc1	?	-12.0	?	-23.0%	-7.1%
CCn1c(CNC(=O)c2ccc(OC)cc2)nnc1SCC(=O)Nc1ccc(C)cc1	-9.9%	/	3.5%	/	/
c1ccc(-c2nnc3nc(N4CCCCC4)nc(N4CCCCC4)n23)cc1	14.6µM*	-9.8	18.4µM*	9.4%	19.8%
CC(=O)N1CC(=O)N(c2ccccc2)C1=O	5.3%	11.0	8.2%	-1.2%	5.1%
CC1CN(c2ccccc2)CCN1Cc1nc(Cc2ccccc2)no1 (centres undefined)	-0.7%	17.5	2.7%	-2.1%	-4.1%
CC(=C/C(=O)O)/C=C/c1ccco1	7.31µM*	-19.5	6.51µM*	?	?
COCCn1c(CNC(=O)c2ccc(C)cc2)nc2cccnc21	-3.7%	/	-18.6%	/	/
CC1Cc2ccccc2N1Cc1cccc([N+](=O)[O-])c1 (centres undefined)	-1.5%	-3.3	1.1%	-0.2%	-2.4%
COc1ccc(NC(=O)CN2c3cccc4cccc(c34)S2(=O)=O)cc1OC	7.31µM*	24.6	?	-3.5%	-7.7%
O=C(NC1CCCCC1)c1sc(=S)n2c1[nH]c(=O)c1ccccc12	23.1µM*	-28.6	16.4µM*	?	?
CC12CCC(C(=O)Nc3ccc(Cl)cc3)([C@H](Br)C1=O)C2(C)C (some centres undefined)	?	/	-15.0%	4.1%	-1.5%
O=C1/C(=C/c2ccncc2)SC(=S)N1Cc1ccccc1	16.4µM*	-81.7*	?	18.4µM*	23.1µM*

Source: PubChem BioAssay
